# CYP2C19 inhib – blockers of cytochrome P450 2C19 activity – biochemical, luminescence, ADME assay, primary screen. P33261. CYP2C19 Supersomes, luciferin-H EGE luminescence, 30 min. inhibition, % at 5 µM. 96,000 compounds, 21% hits;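 active means CYP2C19 inhibition above a set limit at 5 µM in the primary screen, cut at about 50% in these data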;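 further: plate controls were negative control wells for no effect and 2.5 mM tranylcypromine positive control for full effect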
# Target sequence (P33261 whole entry, looked up): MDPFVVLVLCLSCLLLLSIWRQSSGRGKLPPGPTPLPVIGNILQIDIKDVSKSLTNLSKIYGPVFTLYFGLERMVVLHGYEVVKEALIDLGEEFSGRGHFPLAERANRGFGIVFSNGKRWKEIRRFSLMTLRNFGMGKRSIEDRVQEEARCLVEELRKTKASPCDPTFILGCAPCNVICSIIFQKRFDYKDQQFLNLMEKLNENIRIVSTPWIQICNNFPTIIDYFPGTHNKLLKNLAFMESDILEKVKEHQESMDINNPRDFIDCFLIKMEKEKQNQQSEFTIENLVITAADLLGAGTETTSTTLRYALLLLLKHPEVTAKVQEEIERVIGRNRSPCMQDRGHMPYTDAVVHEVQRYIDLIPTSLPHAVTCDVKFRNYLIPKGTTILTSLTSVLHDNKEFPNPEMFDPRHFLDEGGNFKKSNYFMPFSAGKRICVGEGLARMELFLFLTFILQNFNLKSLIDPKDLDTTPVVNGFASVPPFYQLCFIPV
# CYP2C9 act – human CYP2C9 activators, primary screen, biochemical, luminescence; recombinant CYP2C9, luciferin-H conversion; hits give high values; factor 1 = untreated enzyme, 0 = blocked; activation factor at 5 µM; 96,000 compounds, 1.4% hits; AID 1024, 2008;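 active means activation factor of 2 or more for CYP2C9 at a 5 µM dose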;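 further: 0 = sulfaphenazole-blocked wells and 1 = vehicle-only wells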
# PostGolgi yeast – phenotypic screen on post-Golgi transport, primary screen; 98,000 compounds, 0.9% hits; post-Golgi transport phenotypic cell assay; inhibition, % at 10 µM;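 further: yeast cells grown in 1536-well plates; yeast grown about 18 h at 30C before absorbance read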
# PostGolgi ctrl – growth inhibition of yeast control strain, primary screen, counter-screen for post-Golgi transport modulator project | efflux-deficient yeast background strain, growth absorbance A615, 16 h | inhibition, % at 10 µM | 98,000 compounds, 5% hits
# CYP2C19 activ – human CYP2C19 activators, primary screen, biochemical, luminescence. 96,000 tested, under 10 active. recombinant CYP2C19, luciferin-H EGE luminescence; hits give high values; 0 = fully inhibited enzyme, 1 = untreated enzyme. Cytochrome P450 2C19 (Homo sapiens), P33261. activation factor at 5 µM. AID 1025, 2008;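 active means activation factor of at least 2 at 5 µM in the primary screen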;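 further: 0 = wells with 2.5 mM tranylcypromine and 1 = vehicle-only wells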
# CYP2C9 inh – blockers of cytochrome P450 2C9 activity – biochemical, luminescence, ADME assay, primary screen. P11712. CYP2C9 Supersomes, luciferin-H conversion. inhibition, % at 5 µM. 96,000 compounds, 20% hits;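 active means blocking of liver enzyme CYP2C9 beyond about 50% at 5 µM, limit read from the data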
# An asterisk follows results filed as active; / = not tested or not shown. A selection: hits, their analogues and other compounds. The true share with any hit is near 32%. Unless noted, no stated cut-off is given here; in the data, active means inhibition above about 30%; inactive means the rest.
SMILES,CYP2C19 inhib,CYP2C9 act,PostGolgi yeast,PostGolgi ctrl,CYP2C19 activ,CYP2C9 inh
O=C(Nc1ccc2c(c1)OCO2)C1CCCN1C(=O)Nc1ccccc1F (stereo not drawn),-4.6,1.2,-0.5,-2.3,1,-19.2
CCc1cc(-c2[nH]ncc2-c2ccc3c(c2)OCO3)c(O)cc1O,99.6*,0,/,/,0,98.6*
Cc1ccc(C2CC(c3ccccc3C)n3nc(N)nc3N2)cc1 (stereo not drawn),/,/,-8.0,-0.6,/,/
COc1ccc(/C=N/NC(=O)C(=O)NCc2cccnc2)cc1OC,-6.5,1,21.1,-11.5,1.1,-2.4
O=C(Nc1ccc(N2CCN(Cc3ccccc3)CC2)cc1)c1cccnc1,10.3,0.7,-2.9,1.4,0.9,29.6
CC(C)C(=O)NC(Nc1ccccc1F)C(Cl)(Cl)Cl (stereo not drawn),53.7*,0.4,5.0,3.7,0.5,58.6*
CN(C)S(=O)(=O)NCc1ccc2c(c1)OCO2,69.3*,0.7,1.1,23.5,0.3,29.9
O=C1CC(SC(=NCc2ccc3c(c2)OCO3)Nc2ccccc2)C(=O)N1c1ccccc1 (stereo not drawn),22.7,0.7,3.8,41.2*,0.8,31.2
CCSc1nnc(NC(=O)NC(CC)(C(F)(F)F)C(F)(F)F)s1,8.9,0.8,1.6,3.4,0.9,22.5
CC(=O)OCC(OC(C)=O)C(OC(C)=O)C(OC(C)=O)C(=O)Nc1ccc(C)cc1 (stereo not drawn),12.6,1,-1.1,2.6,0.9,0.4
Cc1ccc(-c2csc3ncnc(SCC(=O)NCc4ccc5c(c4)OCO5)c23)cc1,22.0,0.4,3.5,42.9*,0.8,56.6*
CN1OC(COC(=O)c2ccc(Cl)cc2Cl)CC1c1ccccc1 (stereo not drawn),14.8,1.3,12.9,15.5,0.9,-28.9
COc1ccc(-n2c(SCC#N)nc3ccccc3c2=O)cc1,11.4,0.3,-2.5,0.1,0.9,68.1*
O=C(CCN1CCc2ccccc2C1)Nc1ccccc1F,/,/,2.0,-1.3,/,/
COc1cc(NC(=O)CS(=O)(=O)c2ccccc2)cc(OC)c1OC,66.2*,0.7,-6.0,11.1,0.3,31.2
COc1ccc(S(=O)(=O)Nc2nnc(CC(C)C)s2)cc1,-2.3,0.4,3.4,1.4,1,63.0*
Cc1ccc(Nc2nc(N)nc(CSc3ncccn3)n2)cc1,5.8,0.6,-4.5,1.7,0.9,41.7
COc1ccc(CC(=O)NC2=NCCS2)cc1,76.5*,1,0.6,-4.7,0.2,0.4
Clc1ccc(/C=N/NC(=Nc2ccccc2)c2ccccn2)c(Cl)c1,-0.9,1.1,-0.2,36.6*,1,-5.3
O=C(Cn1nnc(-c2ccc3c(c2)OCO3)n1)N1CCOCC1,-1.1,1,-3.6,10.9,1,-1.7
COc1ccc(-c2noc(CCC(=O)NCCN3CCN(c4ccccc4F)CC3)n2)cc1,44.6,0.3,1.0,7.2,0.6,68.6*
COc1ccc(CCNC(=O)c2nnc(Cc3ccc(Cl)cc3)o2)cc1OC,14.7,0.5,9.5,-1.2,0.9,46.4
COc1ccc(C(=O)Nn2c(SCC(=O)NC3CCCC3)nc3ccccc3c2=O)cc1,-1.9,0.8,1.3,-1.8,1,18.4
O=C(CCCN1C(=O)c2ccccc2C1=O)OC1CSCC1NC(=O)c1ccccc1 (stereo not drawn),70.4*,1,-2.4,-4.0,0.3,2.8
CN(C)S(=O)(=O)n1cnc(-c2ccccc2)c1-c1ccccc1,18.4,0.8,0.6,-1.2,0.8,24.5
SMILES,CYP2C19 inhib,CYP2C9 act,PostGolgi yeast,PostGolgi ctrl,CYP2C19 activ,CYP2C9 inh
C=C1C2(C(=O)NCc3ccco3)CCC(C2)C1(C)C (stereo not drawn),27.4,0.9,-10.7,4.2,0.7,14.0
CCOc1ncccc1C(=O)OCc1ccc(C(=O)OC)o1,23.5,0.9,17.2,5.8,0.8,12.3
Cn1c(-c2ccc(F)cc2)cnc1NCc1ccccc1,31.9,1,-0.2,6.1,0.7,3.2
O=C(CSc1nnc(COc2ccccc2)n1Cc1ccco1)c1ccc(F)cc1,7.1,0.8,-4.4,12.5,0.9,25.0
CC1(C)CNC(=O)c2sc(N3CCOCC3)nc2C1,-15.7,1.2,-1.9,-0.4,1.2,-21.8
N#Cc1ccsc1NC(=O)COc1ccc(-c2nnco2)cc1,77.5*,0,/,/,0.2,95.3*
COc1ccccc1C(OC(=O)c1cccs1)C(=O)NCc1ccco1 (stereo not drawn),58.4*,0.6,-1.3,-4.7,0.4,40.1
COc1ccc(S(=O)(=O)Nc2nnc(C(C)(C)C)s2)cc1,-0.4,0.7,3.0,2.3,1,29.2
OCCOCCOCCn1c2ccccc2c2ccccc21,81.7*,0.7,20.0,3.7,0.2,28.6
Cc1c(NC(=O)CN2CCN(C(c3ccccc3)c3ccccc3)CC2)c(=O)n(-c2ccccc2)n1C,0.8,1,-8.5,7.0,1,-4.3
c1coc(C2Nc3cccc4cccc(c34)N2)c1,59.3*,0.5,17.1,4.7,0.4,54.0*
Cc1cccc(C2CC(c3ccc(F)cc3)Nc3nc(N)nn32)c1 (stereo not drawn),58.0*,1,-3.6,-4.7,0.4,4.1
COc1ccccc1CNC(=O)COC(=O)C1=COCCO1,61.3*,0.9,-1.1,9.7,0.4,5.2
c1ccc(CC2CCN(c3nnnn3-c3ccccc3)CC2)cc1,62.6*,0.5,3.7,31.5*,0.4,54.3*
O=C1CCc2cc(S(=O)(=O)NC(Cc3ccccc3)C(=O)NC3CCCCC3)ccc2N1 (stereo not drawn),29.4,0.8,5.7,2.3,0.7,21.6
Cc1cccc(NC(=O)CCN2C(=O)C3C4C=CC(C4)C3C2=O)n1 (stereo not drawn),27.5,1.1,2.7,9.7,0.7,-8.5
COc1ccc(NC(=S)Nc2ccccc2F)c(OC)c1,46.8,1.1,-9.0,-4.0,0.5,-13.7
Cc1cccc2cc(COC(=O)C(C)(C)C)c(=O)[nH]c12,20.2,1.3,-7.4,8.7,0.8,-32.7
O=C(c1cnn2cccnc12)N1CCN(c2ccccc2)CC1,86.7*,1.3,9.0,-8.2,0.1,-25.8
CCOC(=O)C1=NN(c2ccc(C)cc2)C2(S1)SC(C(C)=O)=C(C)N2c1ccccc1 (stereo not drawn),39.3,0.5,5.4,11.3,0.6,53.7*
O=C1NC(=Nc2ccccc2)S/C1=C\c1cccn1-c1ccccc1,17.7,1.7,1.8,15.0,0.8,-66.6
O=C(CSc1nnc(CNC(=O)c2ccccc2F)o1)c1ccc(Cl)cc1,37.3,0.5,0.0,4.4,0.6,53.5*
O=C(NC1CCN(Cc2ccccc2)CC1)C1CCN(S(=O)(=O)c2cccc3cccnc23)CC1,-13.8,2.9*,/,/,1.1,-187.4

# High-throughput results from PubChem.
